This is a sample that favours compounds with a hit; in the whole collection about 0.72% have one here.
USP2a block: USP2a (human) protease inhibition; O75604; Potency, µM (series often up to 38.3 µM), for inactives: at the highest dose activity change, negative = inhibition, most hits filed as inhibitors; 0.01% of 330,000 active; AID 463254; USP2 core, Ub-CHOP2 coupled fluorogenic reporter, 485/531;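 further: potency means the concentration at half of the fitted maximal effect; plate controls were DMSO wells for no effect and full inhibition by NEM control for full effect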
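Deubiquitinase activity read as fluorescence (485/531 nm) after Ub-CHOP2 cleavage activates the enterokinase reporter on its substrate; USP2 core 10nM, Ub-CHOP2 and substrate 25nM each, 30min compound preincubation then 60min RT; data normalized to NEM, curves fitted.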
Six1-Eya2 blk: inhibitors of human Six1/Eya2 interaction. activity change, % (test concentration not listed). AlphaScreen GST-Six1/His-Eya2 binding, biochemical; stronger effect = lower value. AID 651725. 0.56% of 360,000 active. Q15475+O00167; in the data active means activity change below about -65%; inconclusive means mostly about -30% to -63%
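AlphaScreen with GST-Six1 and His-Eya2 (5X mix: 250 nM and 500 nM), glutathione donor and nickel acceptor beads; buffer 50 mM Tris pH 8.0, 300 mM NaCl, 1 mM TCEP; 1 h at 37 C in the dark.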
RGS4 inhibitor: human RGS4 inhibition | Potency, µM (series often up to 114 µM), without a hit: top-dose activity change, negative = inhibition, actives largely listed as inhibitors | Transcreener GDP fluorescence polarization, RGS4-accelerated GTP hydrolysis | P49798 | 0.039% of 390,000 active | AID 504845; further: potency means the concentration at half of the fitted maximal effect; nearly all actives have a fitted effect of over 75% in size
Target sequence (P49798 whole entry, looked up): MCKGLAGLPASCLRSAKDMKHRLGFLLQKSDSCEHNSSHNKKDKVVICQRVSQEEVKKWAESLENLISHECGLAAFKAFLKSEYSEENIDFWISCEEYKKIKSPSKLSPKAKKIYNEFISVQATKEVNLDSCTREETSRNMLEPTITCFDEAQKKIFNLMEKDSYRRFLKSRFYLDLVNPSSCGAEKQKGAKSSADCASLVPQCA
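MLSMR compounds (23 nl, pin-transferred) preincubated 10 min at room temperature with a 500nM (2x) first reagent, then RGS4 at 900nM (2x) plus Transcreener GDP mix added; fluorescence polarization (620/688 nm) read before and after 90 min at 30 °C.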
PI4K2A block: blocks human PI4K2A kinase activity | purified PI4K2A, ADP-Glo luminescence, 1 h; stronger effect = lower value | activity change, negative = inhibition, % at 76.9 µM | 0.13% of 420,000 active; in the data active means activity change below about -50%; inconclusive means mostly about -30% to -49%;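 further: -100% = wells without enzyme as full effect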
Target sequence (Q9BTU6 whole entry, looked up): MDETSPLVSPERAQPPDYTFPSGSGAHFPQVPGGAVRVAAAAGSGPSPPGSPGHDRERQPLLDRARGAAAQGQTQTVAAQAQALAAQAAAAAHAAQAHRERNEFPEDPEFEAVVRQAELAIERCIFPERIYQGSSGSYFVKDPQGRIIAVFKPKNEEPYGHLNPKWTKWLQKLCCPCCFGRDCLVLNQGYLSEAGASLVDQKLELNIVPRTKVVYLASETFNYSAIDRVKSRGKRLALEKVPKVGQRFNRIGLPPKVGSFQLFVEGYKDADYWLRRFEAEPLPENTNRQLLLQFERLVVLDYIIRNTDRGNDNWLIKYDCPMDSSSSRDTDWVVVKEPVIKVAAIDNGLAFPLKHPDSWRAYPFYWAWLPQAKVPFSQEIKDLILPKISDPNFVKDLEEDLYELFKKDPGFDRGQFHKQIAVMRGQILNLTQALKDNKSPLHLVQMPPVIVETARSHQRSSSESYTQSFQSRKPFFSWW
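ADP-Glo luminescence measured ADP generated by PI4K2A enzyme (4 ug/mL before mixing) with 1.2 mM PI substrate (pre-mix) and 300 microM ATP (pre-mix). Tris pH7.5 buffer with MgCl2, Triton X-100; 1 h reaction at ambient temperature.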
Eya2 inh: blocks the phosphatase activity of human Eya2; O00167; recombinant Eya2, OMFP fluorescence dephosphorylation (OMFP is methylfluorescein phosphate); Potency, µM (top dose mostly 76.9 µM), for the others: at the top dose activity, negative = inhibition, hits mostly inhibitors; 0.006% of 330,000 active; AID 488837; further: potency means the concentration at half of the fitted maximal effect
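Eya2 (0.2 uM) preincubated 10 min at ambient with compound, then OMFP substrate added at 50 uM; 10 min reaction in 50 mM HEPES pH 7.5, 50 mM NaCl, 5 uM MgCl2, 0.05% BSA, 1 mM DTT. Fluorescence read at Ex 485/Em 525 nm.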
CtBP-E1A inh: inhibitors of CtBP/E1A interaction; activity change, % (test concentration not listed); AlphaScreen GST-E1A/His-CtBP binding, 1536-well; stronger effect = lower value; 0.49% of 340,000 active; in the data active means activity change below about -65%; inconclusive means mostly about -30% to -63%
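GST-E1A and His-tagged CtBP (125 nM each as 5X stock) were preincubated with pin-transferred compound for 2 h at 37 °C in the dark, then glutathione donor and nickel acceptor beads were added for 1 h before AlphaScreen reading.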
* marks the source's active call; other numbers are inactive results; ? = inconclusive; · = no result shown; ! = not active in a repeat; [ ] = another dose, or the depositor's remark. Unless noted, the call rests on the fitted dose curve; in most records, active means well fitted curve in the direction sought with a large enough effect; inconclusive means small, poorly fitted or top-dose-only effect, or another doubt; inactive means no such curve, though single readings can be large; an effect the other way counts as inactive or inconclusive. Unless noted, on the % scale 0 is the no-effect control and ±100 the full control effect.

SMILES	USP2a block	Six1-Eya2 blk	RGS4 inhibitor	PI4K2A block	Eya2 inh	CtBP-E1A inh
CCCCOc1cccc(C(=O)N(Cc2ccc(Cl)cc2)C2CCS(=O)(=O)C2)c1 (stereo unspecified)	·	·	11%	0	·	·
CC(=O)NC(c1ccco1)c1ccc2cccnc2c1O (stereo unspecified)	1%	-93*	13%	-19	-1%	-97*
N#Cc1c(SCC(=O)Nc2nccs2)sc2c(O)cc(=O)[nH]c12	-1%	?	-44%	-13	-6%	-70*
Cc1c(C(=O)N(C)C)sc2nc(-c3ccccn3)[nH]c(=O)c12	-1%	-89*	12%	-9	4%	-97*
O=C(NCc1cccnc1)c1cc(C2CCCCN2C(=O)c2cccs2)on1 (stereo unspecified)	·	-3	·	-2	·	1
O=C(CSc1n[nH]c(-c2ccccn2)n1)Nc1ccccc1	4%	-95*	-2%	-3	-2%	-101*
O=C(O)c1cc(C(=O)O)cc(-c2ccc(/C=c3/sc4nc5ccccc5n4c3=O)o2)c1	9%	?	-38%	-8	8%	-9
COc1ccc(S(=O)(=O)N2CCOC23CCN(S(=O)(=O)c2cc(F)ccc2F)CC3)cc1	5%	-69*	-18%	2	6%	2
CC1CC1C(=O)Nc1nc(-c2ccccn2)cs1 (stereo unspecified)	1%	-82*	?	-4	1%	-70*
C#CC(C)(CC)OC(=O)c1ccccc1C(=O)O (stereo unspecified)	·	·	·	2	·	·
COc1ccc(C(=O)NC(=S)NNC(=O)c2ccc3ccccc3n2)cc1	0%	-86*	-40%	9	9%	-82*
Cc1csc(NC(=O)c2ccc(C)c([N+](=O)[O-])c2)n1	1%	-18	-6%	-5	-2%	-19
CCC(=O)NC(c1cccs1)c1cc(Cl)c2cccnc2c1O (stereo unspecified)	3%	-89*	-8%	-1	1%	·
CC[C@H](NC(C)C)[C@H](O)c1ccc(O)c2[nH]c(=O)ccc12	·	·	24µM*!	0	·	·
O=C1Nc2ccccc2CCc2ccccc21	-3%	-2	8%	-2	-2%	-1
CS(=O)(=O)Nc1cccc(NC(=O)c2cccc3c(-c4cccc(C(N)=O)c4)coc23)c1	·	?	·	6	·	-72*
O=C(COC(=O)/C=C/c1ccc(Cl)cc1)Nc1cccc(S(=O)(=O)NC2=NCCCCC2)c1	1%	-7	-1%	-1	-14%	-84*
COc1cccc(N2CCN(C(=O)Cn3cnc4onc(-c5ccc(F)cc5)c4c3=O)CC2)c1	·	·	21%	6	·	·
Cc1ccc2ccc3cccnc3c2n1	·	?	-20%[56.9 µM]	2	·	-90*
NS(=O)(=O)c1cc(C(=O)NN2C[C@H]3[C@H]4CCC(C4)[C@H]3C2)ccc1Cl	·	·	·	1	·	·
NC(CCc1ccccc1)c1csc(Nc2cnccn2)n1 (stereo unspecified)	·	?	·	-2	·	-67*
CC1=C(C(=O)OC(C)C)C2(O)C(=O)c3ccccc3C2(O)N1 (stereo unspecified)	-1%	1	-5%	-22	-3%	-1
COc1ccc(OC)c(/C=C/C(=O)OCC(=O)N2CCCCC2)c1	1%	-15	2%	-3	2%	-77*
O=C(O)c1ccc2nc(-c3ccccc3)sc2c1	0%	3	0%	-52*	-2%	-4
COc1cc(/C=N/NC(=O)c2cncc(Br)c2)cc([N+](=O)[O-])c1O	1%	-91*	18%[11.4 µM]	-4	?	-96*
SMILES	USP2a block	Six1-Eya2 blk	RGS4 inhibitor	PI4K2A block	Eya2 inh	CtBP-E1A inh
O=C(N/N=C/c1cc2c(cc1Br)OCO2)c1cccnc1	1%	-3	6%	0	2%	-10
CCN(CC)C(=S)SCC(=O)c1ccccc1	0%	19	-35%	2	-13%	16
O=[N+]([O-])c1cccc(/C=N/n2c(-c3cccnc3)n[nH]c2=S)c1	7%	-20	-37%	0	3%	-10
Cc1ccc(N/N=C(/Sc2nnnn2-c2ccccc2)C(=O)c2ccccc2)cc1	3%	-78*	?	-2	2%	?
CCOc1ccc(N2CC(NC(=O)c3ccco3)CC2=O)cc1 (stereo unspecified)	·	·	-1%	-3	·	·
Cc1ccc(Nc2nnc(SCc3cc(=O)n4cc(C)ccc4n3)s2)cc1	-1%	-23	-11%	3	3%	-67*
Cn1c(=O)c2c(-c3ccc(Br)cc3)n(Cc3ccc(F)cc3)cc2n(C)c1=O	·	·	5%	-2	·	·
O=C(COc1ccccc1)Nc1nc(-c2ccncc2)cs1	0%	4	-7%	-2	-4%	-24
CCN(CC)CCCNc1ncnc2ccccc12	2%	4	?	1	7%	2
Cc1nc(C)c(C(=O)N/N=C/c2c[nH]c3ccccc23)s1	2%	-12	-28%	2	-34%	-9
O=C1C(=NO)CCc2ccccc21	·	-11	?	-12	·	6
COc1ccc(-c2ccc3nncn3c2)cn1	·	-6	·	-3	·	-6
O=C(O)c1ccc(/C=N\Nc2ccccn2)cc1	·	-14	12%	-62*	·	1
CC(C)Oc1ccc(CNC(=O)C(C)n2ccc3cc(S(=O)(=O)N4CCCCCC4)ccc32)cc1 (stereo unspecified)	·	·	21%	-1	·	·
O=[N+]([O-])c1cccc2c(Cl)ccnc12	2%	-4	-8%	5	2%	-23
Cc1[nH]c(=O)[nH]c(=O)c1/C=N/NC(=O)[C@@H](N)CC(C)C	0%	-87*	1%	-60*	10%	-23
O=C(O)c1cccc(Cn2c(Cl)c(/C=N/NC(=O)c3ccc(O)cc3)sc2=O)c1	0%	?	-14%	-6	8%	-67*
COC1=C(Nc2ccc(OC)cc2)C(=O)C(OC)=C(Nc2ccc(OC)cc2)C1=O	·	-4	5%	-3	·	-11
CC(N)c1csc(Nc2ncccn2)n1 (stereo unspecified)	·	-84*	·	-1	·	-88*

Screens as filed in PubChem BioAssay.
